Measured values published in PubChem BioAssay AID624335 (National Center for Advancing Translational Sciences (NCATS), 2012).
The source made the active and inactive calls. The call rests on the fitted dose curve; in most records, active means well fitted curve in the direction sought with a large enough effect; inactive means flat fitted curve, though single readings scatter.

Assay: Quantitative high throughput screen for delayed death inhibitors of the malarial parasite plastid: Hit Validation with 3D7 at 96 hr using Flow Cytometry
Conditions: P. falciparum 3D7 in erythrocytes, SYBR/MitoTracker flow cytometry
Excerpt: The goal of this screen is to discover new antimalarial compounds that act by inhibiting the development of the apicoplast organelle in the malarial parasite Plasmodium falciparum. Some antibiotics, such as azithromycin and tetracycline, are known to interfere with the apicoplast translational machinery, and have a potent antimalarial effect. […] We developed a cell-based quantitative high throughput screen that leverages this "delayed death" phenotype to enrich for compounds that target the apicoplast. To detect small molecules that cause the delayed death phenotype, erythrocytes infected with firefly luciferase-expressing parasites were incubated with compounds for either one or two generations, corresponding to 48 and 96 hours, respectively. Growth inhibition was detected by a decrease in luciferase activity. Compounds that inhibited parasite growth in the second generation at least five-fold more potently than in the first generation were defined as delayed death inducing. These compounds were selected for confirmatory screening using a flow cytometry based assay. This hit validation assay used the 3D7 cell line and measured at 96 hours. NIH Molecular Libraries Probe Production Network [MLPCN] NIH Chemical Genomics Center [NCGC] MLPCN Grant: R21 NS059500 Assay Provider: David Fidock and Eric Ekland, Columbia University
Test compounds were diluted in 20 microliters of complete media (RPMI 1640 with 0.5% w/v Albumax (GIBCO), 24 mM sodium bicarbonate (Sigma) and 10 ug/mL gentamycin (Gibco)) in clear 384-well plates (Greiner). All liquid handling was conducted using a Bio Tek Precision 2000 pipetting system. Twenty microliters of infected erythrocytes, 0.2% parasitemia (for 48 hour time points) or 0.1% parasitemia (for 96 hour time points) were added to the compound dilutions (1% hematocrit, final concentration; 40 microliters, total culture volume). The assay plates were incubated for 48 hours, or 96 hours, at 37 masculine C in a humidified chamber (Billups- Rothenberg, Del Mar, CA, USA), gassed with 5%CO2/5%O2/ 90%N2. After two generations (96hours), 5 microliters of culture were harvested and transferred to a second 384 well plate for fluorescent staining. Samples were stained with 30 microliters of 2 x SYBR Green I (Invitrogen) and 150nM MitoTracker Deep Red (Invitrogen) diluted in 0.9% NaCl, 0.2% dextrose (Baxter) supplemented with 2.5% Fetal Calf Serum (Gibco) (saline/FCS). Mature erythrocytes lack nuclei and mitochondria, therefore only parasitized erythrocytes retain the SYBR Green I and MitoTracker Deep Red. After 30 minutes at 37 masculine C, the stained cells were diluted in an additional 60 microliters of saline/FCS. The samples were harvested directly from the 384 well plate using a Hypercyt High Capacity Flow Platform (Intellicyt) paired with a C6 Flow Cytometer (Accuri). The flow cytometry files were analyzed using FlowJo software (FlowJo).
In the case of `O=C(NCc1cccnc1)c1ccc(NS(=O)(=O)c2ccccc2)cc1`, the Potency is reported as 21.4 µM (active).
With `Brc1cccc(OCCCCN2CCCCC2)c1` the Potency was 22.7 µM (active).
With `CCOc1ccc(C(=O)Nc2ccc(N3CCN(C)CC3)cc2)cc1` the Potency was 16.5 µM (active).
For `Clc1ccc(-c2c[n+](Cc3ccc(Cl)cc3Cl)c3n2CCCCC3)cc1`, the Potency was 0.366 µM (active).
In the case of `O=C(c1ccc([N+](=O)[O-])cc1)n1nc(-c2ccccc2)nc1NCc1ccc(F)cc1`, the Potency is reported as 19.3 µM (active).
In the case of `CCCc1c(CC)c(=N)c2ccccc2n1C`, the Potency is reported as 0.198 µM (active).
With `N#Cc1cccc(NC(=O)Cn2c3[n+](c4ccc(C(F)(F)F)cc42)CCCCC3)c1` the Potency was 0.96 µM (active).
With `CCN(CC)C(=O)COc1coc(CN2CCN(c3cccc(Cl)c3)CC2)cc1=O` the Potency was 17.2 µM (active).
In the case of `CN(C)S(=O)(=O)c1cc(NC(=O)C2=COCCO2)ccc1Cl`, the Potency is reported as 15.9 µM (active).
In the case of `CCOc1ccc(S(=O)(=O)Nc2cc(S(=O)(=O)N(CC)CC)ccc2N2CCCC2)cc1`, the Potency is reported as 6.38 µM (active).
With `COc1ccc(C(=O)N2CCN(S(=O)(=O)c3ccc(C)cc3C)CC2)cc1OC` the Potency was 45.8 µM (active).
In the case of `Cc1ccc(CN2CCC(n3nccc3NC(=O)c3ccccc3C)CC2)o1`, the Potency is reported as 20.7 µM (active).
In the case of `CC(=O)NC[C@@H]1CN(c2ccc(N3CCOCC3)c(F)c2)C(=O)O1`, the Potency is reported as 22.2 µM (active).
With `COc1ccc(NC(=S)N2CCC(Cc3ccccc3)CC2)cc1OC` the Potency was 26.6 µM (active).
In the case of `CCOC(=O)c1ccc2c(c1)n(CC)c(/C=C/N(C)c1ccccc1)[n+]2CC`, the Potency is reported as 0.209 µM (active).
For `COc1ccccc1N1CCN(CCC(=O)Nc2ccc(F)cc2)CC1`, the Potency was 15.7 µM (active).
With `CCCCN(CCCNC(=O)C1CCN(C(=O)c2cc3sccc3n2C)CC1)Cc1ccccc1` the Potency was 0.617 µM (active).
In the case of `COc1ccc2c(ccc[n+]2CC(=O)c2ccccc2)c1`, the Potency is reported as 2.22 µM (active).
With `CCCc1cc(=O)oc2cc(OC(C)C(=O)NCc3ccccn3)c(Cl)cc12` (stereo not given) the Potency was 3.22 µM (active).
For `CCCCN(CCCNC(=O)c1ccc(CS(=O)(=O)c2ccc(OC)cc2)o1)Cc1ccccc1`, the Potency was 4.01 µM (active).
In the case of `O=C(CNC(=O)C1CCCCC1)OC(C(=O)c1ccccc1)c1ccccc1` (stereo not given), the Potency is reported as 31.7 µM (active).
In the case of `COc1ccc(Nc2nnc(-c3ccc(C)cc3)c3ccccc23)cc1C(=O)N1CCCCC1`, the Potency is reported as 20 µM (active).
In the case of `COc1cc(C(C)=O)ccc1OCC(O)CN1CCN(c2cc(C)cc(C)c2)CC1` (stereo not given), the Potency is reported as 13.9 µM (active).
In the case of `CCc1nc(SCC(=O)Nc2ccc(N(C)C)cc2)n[nH]1`, the Potency is reported as 23.9 µM (active).
For `c1csc(CNc2ncnc3nc[nH]c23)c1`, the Potency was 23.4 µM (active).
With `CCC(=O)OC1C(N(C)C)CC(C)O[C@H]1O[C@H]1[C@H](C)[C@@H](O[C@H]2CC(OC)[C@@H](O)C(C)O2)[C@H](C)C(=O)O[C@@H](CC)[C@](C)(O)[C@@H](O)[C@H](C)C(=O)[C@@H](C)C[C@]1(C)O` (stereo not given in full) the Potency was 11.4 µM (active).
With `Cc1c(F)c(N2CCNC(C)C2)cc2c1c(=O)c(C(=O)O)cn2C1CC1` (stereo not given) the Potency was 0.651 µM (active).
With `COCCNC(=O)c1cccc(OC2CCN(Cc3cccc(SC)c3)CC2)c1` the Potency was 5.37 µM (active).
For `CC(C)C(=O)NCCSc1c[nH]c2ccccc12`, the Potency was 16.6 µM (active).
With `COc1cccc(CN2CCN(c3nc4nonc4nc3N3CCCCC3)CC2=O)c1` the Potency was 1 µM (active).
In the case of `CCOc1ccc(NC(=O)C[n+]2ccc(N(C)C)cc2)cc1`, the Potency is reported as 0.135 µM (active).
For `CC1=Nc2cc(C(=O)N3CCCC3)ccc2Sc2ccc(C)cc21`, the Potency was 18 µM (active).
With `CN(C)c1ccc(CN(C(=O)c2ccccc2Br)C2CCS(=O)(=O)C2)cc1` (stereo not given) the Potency was 18.2 µM (active).
In the case of `Cc1sc2nc[nH]c(=O)c2c1-c1ccc(Cl)cc1`, the Potency is reported as 13.8 µM (active).
With `CO[C@@H]1[C@@H](OC2OC(C)C(OC3CC(C)(O)C(OC(=O)CC(C)C)C(C)O3)C(N(C)C)C2O)[C@@H](CC=O)C[C@@H](C)C(=O)/C=C\C2O[C@H]2C[C@@H](C)OC(=O)C[C@H]1OC(C)=O` (stereo not given in full) the Potency was 0.178 µM (active).
With `Cc1ccc(S(=O)(=O)Nc2ccc(C(=O)Nc3ccncc3)cc2)cc1` the Potency was 13.9 µM (active).
For `COc1ccc(CNC(=O)C2CCC(CNS(=O)(=O)c3cccc4cccnc34)CC2)cc1` (stereo not given), the Potency was 16.5 µM (active).
For `COc1ccc2cc3cc(C(=O)Nc4ccc5c(c4)OCO5)oc3nc2c1`, the Potency was 11.9 µM (active).
For `Cc1ccc(-n2c(-c3ccc(Cl)cc3)c[n+]3c2CCC3)cc1`, the Potency was 0.15 µM (active).
In the case of `O=C(Nc1ccccc1N1CCOCC1)c1cccc(S(=O)(=O)N2CCOCC2)c1`, the Potency is reported as 11 µM (active).
